PubChem BioAssay (NCI)
Compounds without any hit were thinned out: in the full panel of roughly 83,000, 20% have a hit.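 The endpoint reported here, percent growth, reads 100 for growth as untreated, 0 for no net growth and -100 for all cells dead.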 Calls of active or inactive are those of the source. Rule for the calls: active = growth percent below 10; inactive = the rest.

Experiments:
Assay in all cases: NCI-60 one-dose screen, 48 h (100 = growth as untreated, 0 = no growth, -100 = all killed)
Conditions in all cases: 10 µM unless noted
[1] = test system: DU-145 prostate
[2] = test system: K-562 leukemia
[3] = test system: MALME-3M melanoma
[4] = test system: MDA-MB-231 breast
[5] = test system: RXF 393 renal
[6] = test system: SF-268 CNS
[7] = test system: SF-295 CNS
[8] = test system: SF-539 CNS
[9] = test system: UACC-257 melanoma
[10] = test system: M14 melanoma

Measured: growth

C=CC(=O)N1CCN(c2ccc3cccc(NC(=O)c4cnc(C)cn4)c3n2)CC1
inactive: [1] 29.1% | [2] 36.5% | [3] 30.5% | [4] 36.7% | [5] 11.4% | [6] 37.6% | [7] 61.5% | [8] 35.1% | [9] 37.2% | [10] 41.2%

COc1ccc(-c2cc(C(=O)N3N=C(c4ccc(N)cc4)CC3c3ccccc3)c3ccccc3n2)cc1 (stereo not given)
inactive: [1] 21.8% | [2] 19.8% | [3] 54.6% | [4] 62.9% | [5] 51.1% | [6] 51.5% | [8] 13.4% | [9] 47.2% | [10] 17.2%
active: [7] 6.86%

Cc1ccc(C)n1/C=C/n1c(C)ccc1C
inactive: [1] 113% | [2] 117% | [3] 117% | [4] 99.2% | [5] 102% | [6] 143% | [7] 76.9% | [8] 100% | [9] 119% | [10] 110%

N#Cc1c(-c2ccccc2)c(C#N)c2c(C#N)c(N)nn2c1N
inactive: [1] 78.6% | [3] 39.6% | [4] 33.6% | [5] 69.8% | [6] 56.3% | [7] 33.4% | [8] 37.2% | [9] 51.1% | [10] 32.9%
active: [2] 6.77%

Cc1cccc(NC(=O)CSc2nc3ccc([N+](=O)[O-])cc3[nH]2)c1
inactive: [1] 85% | [2] 66.5% | [3] 62.2% | [4] 97.3% | [5] 89% | [6] 87.8% | [7] 62.7% | [8] 87.1% | [9] 70.9% | [10] 79.9%

CCOC(=O)c1c(NC(=O)c2ccc(C(C)(C)C)cc2)sc2cc(O)ccc12
inactive: [1] 97.7% | [2] 43.4% | [3] 98.7% | [4] 110% | [5] 115% | [6] 102% | [7] 105% | [8] 90.9% | [9] 97.3% | [10] 86.6%

COc1ccc(Cc2cnc(NC(=O)c3sc4ccccc4c3Cl)s2)cc1
active: [2] 7% | [5] 1.01% | [8] -19.4%
inactive: [1] 25% | [3] 56.6% | [4] 41.9% | [6] 52.9% | [7] 14.9% | [9] 49.8% | [10] 10.2%

COc1cc2nc(Nc3cccc(F)c3)nc(Nc3cc(C)[nH]n3)c2cc1OC
active: [1] -94.7% [20 µM] | [2] -31.1% [20 µM] | [3] -98.1% [20 µM] | [4] -98.6% [20 µM] | [5] -88.7% [20 µM] | [6] -69.9% [20 µM] | [7] -92.1% [20 µM] | [8] -100% [20 µM] | [9] -62.4% [20 µM] | [10] -91.4% [20 µM]

CS(=O)(=O)Nc1cncc(-c2ccc3ncnc(Nc4ccc(F)c(Cl)c4)c3c2)c1
inactive: [1] 36.5% | [2] 35.3% | [3] 44.1% | [4] 54.6% | [5] 24.9% | [6] 41.5% | [7] 44.5% | [8] 32.5% | [9] 35.2% | [10] 52.5%

CCn1cc(C(=O)N/N=C/c2ccc(Br)cc2)c(=O)c2cc(F)c(N3CCNC(C)C3)c(F)c21 (stereo not given)
active: [2] -12.6%
inactive: [1] 31.4% | [3] 58.7% | [4] 54.8% | [5] 61.3% | [6] 62.6% | [7] 74.5% | [8] 71.4% | [9] 104% | [10] 42.7%

CC1COCC(C)N1C1=C(Cl)C(=O)c2ccccc2C1=O (stereo not given)
active: [2] 0.947%
inactive: [1] 97.9% | [3] 75.3% | [4] 67.4% | [5] 61.3% | [6] 90.8% | [7] 102% | [8] 104% | [9] 37.1% | [10] 80.6%

Cn1cc(-c2nn3cc(-c4ccccc4)nc3s2)c2ccccc21
inactive: [1] 99.2% | [2] 29.3% | [3] 55.3% | [4] 67.3% | [5] 89.3% | [6] 81.2% | [7] 78.9% | [8] 78% | [9] 76.9% | [10] 51.5%

COc1ccc2cc(-c3cnc4nonc4n3)ccc2c1
active: [8] -16%
inactive: [1] 62.9% | [2] 13.6% | [3] 48.3% | [4] 76.4% | [5] 23.4% | [6] 36.6% | [7] 31.4% | [9] 42% | [10] 10.7%

O=c1[nH]cnc2c1C(c1ccc(Br)cc1)c1sc3c(F)cccc3c1O2 (stereo not given)
inactive: [1] 100% | [2] 94.6% | [3] 96.1% | [4] 94.5% | [5] 101% | [6] 91.9% | [7] 97.9% | [8] 96.4% | [9] 106% | [10] 101%

COc1cc2oc(-c3cccc(NC(=O)c4ccc5c(c4)OCO5)c3)cc(=O)c2c(OC)c1OC
inactive: [1] 52.9% | [2] 17.4% | [3] 76.4% | [4] 64.3% | [5] 46.5% | [6] 48.1% | [7] 53.9% | [8] 57% | [9] 77.3% | [10] 49.3%

CCC/C(=N\NC(N)=O)C(OC)OC
inactive: [1] 96.2% | [2] 118% | [3] 99.5% | [4] 85.8% | [5] 102% | [6] 98.9% | [7] 112% | [8] 89.2% | [9] 103% | [10] 96.9%

O=S(=O)(c1ccccc1)N1CCCN(c2nc(-c3ccccc3)nc3nc(-c4ccccc4)oc23)CC1
inactive: [1] 119% | [2] 110% | [3] 105% | [4] 108% | [5] 115% | [6] 111% | [7] 105% | [8] 104% | [9] 109% | [10] 109%

C/C(C=O)=C\c1ccc2c(c1)OCO2
inactive: [1] 108% | [2] 113% | [3] 127% | [4] 121% | [5] 98.3% | [6] 110% | [7] 104% | [8] 106% | [9] 109% | [10] 121%

O=C(/C=C/C12c3ccccc3C(c3ccccc31)C1C(=O)NC(=O)C12)c1ccccn1 (stereo not given)
active: [2] 8.81% | [5] -46.3% | [8] -7.59% | [10] -15.4%
inactive: [1] 15.3% | [3] 19.1% | [4] 16.4% | [6] 24.1% | [7] 16% | [9] 33.8%

COc1ccc(C2=C/C(=C\c3ccc(Cl)cc3)C(=O)N2/N=C/c2ccc(Cl)cc2)cc1
inactive: [1] 105% | [2] 89.2% | [3] 96.4% | [4] 88.8% | [5] 99.3% | [6] 92.6% | [7] 100% | [8] 101% | [9] 88.7% | [10] 100%

CN1CCN(C(=O)c2cc(-c3ccc4ncnc(N5CCc6cc(F)c(Cl)cc65)c4c3)cnc2N)CC1
active: [1] 8.87% | [3] -38.6% | [5] -48.9% | [6] 0.525% | [7] 0.0297% | [8] -24.3% | [9] 6% | [10] 1.59%
inactive: [2] 11.1% | [4] 10.5%

O=C(CSc1nc2ccc([N+](=O)[O-])cc2[nH]1)Nc1ccc(Br)cc1
inactive: [1] 62.2% | [2] 26.9% | [3] 40.9% | [4] 67.7% | [5] 85.5% | [6] 65.5% | [7] 56.5% | [8] 70.5% | [9] 37.7% | [10] 50.1%

CC[C@]12C=CCN3CC[C@@]4(c5ccc(OC)cc5N(C)[C@H]4[C@@](O)(C(=O)OC)[C@@H]1OC(=O)CCCN1CCOCC1)[C@@H]32
inactive: [1] 106% | [2] 100% | [3] 110% | [4] 115% | [5] 114% | [6] 98.6% | [7] 104% | [8] 106% | [9] 104% | [10] 103%

COc1ccc2cc(-c3ccc(-c4ccc(C(=N)N)s4)s3)ccc2c1
inactive: [3] 101% | [7] 86% | [8] 89.5% | [9] 62.8% | [10] 36.2%
active: [1] -67.2% | [2] -42.8% | [4] -15.2% | [5] -25.9% | [6] -33.9%

COc1cc(C#Cc2ccc(=O)oc2C#Cc2ccccc2)cc(OC)c1OC
inactive: [1] 65.7% | [3] 75.9% | [4] 89% | [5] 78.7% | [6] 43.5% | [7] 96.9% | [8] 110% | [9] 108% | [10] 72.6%
active: [2] 4.76%

CCNC(=O)Oc1ccc(/C(=C(/C)Cc2ccc(OC)cc2)c2ccc(OCCN3CCCCCC3)cc2)cc1
active: [2] 5.8%
inactive: [1] 92.2% | [3] 109% | [4] 64.1% | [5] 68.3% | [6] 74.5% | [7] 88.4% | [8] 96.4% | [9] 76.7% | [10] 68.3%
